These results are taken from PubChem BioAssay (EPA / NIEHS).

Broadly, the AC50 is the concentration at which the activity in the assay is half-maximal.

Inconclusive results are not listed. Calls of active or inactive are those of the source. Rule for the calls: active = hit-call score of the fitted dose curve at least 0.9, where 1 is the maximum; inconclusive = response in the unintended direction; inactive = score below 0.9.

Read-out in the assay: HMG-CoA synthase (HMGCS2), HMGCS2 (gene 3158)
As to the kind of experiment: CLD_HMGCS2_6hr: CellzDirect (CLD) Gene Expression Assay for HMG-CoA synthase (HMGCS2) at 6 hours (AID 2283682).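 Note: actives raise HMGCS2 transcript above the 0.2% DMSO vehicle baseline.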 On the procedure:
CLD_6hr is a cell-based, multiplexed-readout assay that uses hepatocyte, a human liver primary cell, with measurements taken at 6 hours after chemical dosing in a 96-well plate.CLD_HMGCS2_6hr is one of 16 assay component(s) measured or calculated from the CLD_6hr assay. It is designed to make measurements of mRNA induction, a form of inducible reporter, as detected with chemiluminescence signals by Quantitative Nuclease Protection Assay (qNPA) technology.Data from the assay component CLD_HMGCS2_6hr was analyzed at the endpoint, CLD_HMGCS2_6hr, in the positive analysis fitting direction relative to DMSO as the negative control and baseline of activity. Using a type of inducible reporter, gain-of-signal activity can be used to understand changes in the reporter gene as they relate to the gene HMGCS2. Furthermore, this assay endpoint can be referred to as a primary readout. To generalize the intended target to other relatable targets, this assay endpoint is annotated to the lyase intended target family, where subfamily is HMG-CoA synthase.
Human hepatocyte cultures were treated daily for two consecutive days with fresh dosing solutions containing appropriate concentrations of the 320 ToxCast chemicals (chemical identities were blinded to CellzDirect and other ToxCast collaborators), vehicle control (0.2% DMSO), and positive control inducers as summarized in Table 1. Due to the large number of treatment groups and chemicals examined, the ToxCast chemicals were divided into two groups (spanning two independent cultures of hepatocytes from separate donor preparations (Hu778: ToxCast plates 1 and 2; Hu776: ToxCast plates 3 and 4). Each preparation of human hepatocyte cultures was treated with respective vehicle control, medium only control, set of six positive controls/reference chemicals for the five hepatic receptor pathways, and a subset of eight of the ToxCast chemicals (indoxacarb, pyrithiobac-sodium, norflurazon, cyhalofop-butyl, methomyl, thiram, acetochlor, and propiconazole). These replicate data, coupled with internal replicates designed within the blinded ToxCast chemical library, provided additional data to evaluate interindividual differences between hepatocyte preparations and their potential impact on chemical profiles.Cell morphology and integrity were evaluated using phase-contrast microscopy as an indicator of hepatocyte cell health (Tyson & Green, 1987). Cultures for each treatment group (i.e., media, vehicle [0.2% DMSO], positive control inducers [multiple concentrations], and the ToxCast chemicals [multiple concentrations]) were observed and cell morphology was assessed relative to vehicle control cultures at each harvest time point (0, 6, 24, or 48 h). […] Images were evaluated at the conclusion of the study to assess changes in cell integrity and account for the effects of chemical exposure on uncharacteristic changes in concentration-dependent gene expression profiles. The results from these determinations of apparent cytotoxicity were annotated (yes/no) alongside the corresponding qNPA data for reference.At the conclusion of each treatment period, hepatocyte cultures (96-well) were washed with 1 volume of HBSS, lysed by addition of 25 ul ArrayPlate lysis buffer (HTG, Tucson, AZ), and 70 ul/well of Denaturation Oil, denatured by incubation at 95C for 10 min, and frozen at approximately -70C until analysis by nuclease protection assay (qNPA) (Roberts et al., 2007). For qNPA analysis, cell lysates were thawed at 50C for approximately 30 min, qNPA probes were added, and samples were incubated at 95C for 10 min to begin the detection process by denaturing the target RNA, dissociating the duplexes and secondary structure hybridization. At the conclusion of the hybridization period, S1 nuclease reagent was added to each sample to digest all nonprotected nucleotides at 50C for 60-90 min. […]
`Nc1c(Cl)c(Cl)nc(C(=O)O)c1Cl`: the compound was classed as inactive.
The same measure, in the same setting: the same measure for `C=C(C)CN(CC)c1c([N+](=O)[O-])cc(C(F)(F)F)cc1[N+](=O)[O-]`: “inactive”; for `Nc1cnn(-c2ccccc2)c(=O)c1Cl`: “inactive”.
For the compound `CC(C)N1C(=O)c2ccccc2NS1(=O)=O`, the AC50 was 7.35 nM (active).
As for `CCCN(CC)CC1COC2(CCC(C(C)(C)C)CC2)O1` (stereo unspecified), the result was inactive.
Take `COc1ccc(-c2ccccc2)cc1NNC(=O)OC(C)C`: the call was inactive.
Regarding `Cc1ccc(N=CN(C)C=Nc2ccc(C)cc2C)c(C)c1`, the compound was classed as inactive.
In the case of `COC(=O)NC(=S)Nc1ccccc1NC(=S)NC(=O)OC`, the outcome was inactive.
Same read-out and setting: the same measure for `CCOc1nc(F)cc2nc(S(=O)(=O)Nc3c(Cl)cccc3Cl)nn12`: “inactive”.
Same read-out and setting: the same measure for `O=C(Nc1ccccc1-c1ccc(Cl)cc1)c1cccnc1Cl`: “inactive”; for `CCNC(=O)NC(=O)C(C#N)=NOC`: “inactive”.
Same read-out and setting: the same measure for `CSC(=O)c1c(C(F)F)nc(C(F)(F)F)c(C(=O)SC)c1CC(C)C`: “inactive”; for `Clc1cccc(C(Cl)(Cl)Cl)n1`: “inactive”.
Turning to `CCSC(=O)N1CCCCCC1`, the compound was classed as inactive.
Turning to `COC(=O)NS(=O)(=O)c1ccc(N)cc1`, the compound was called inactive.
The same measure, in the same setting: the same measure for `COCC(=O)N(c1c(C)cccc1C)C(C)C(=O)OC` (stereo unspecified): “inactive”; for `Cc1cnc(C2=NC(C)(C(C)C)C(=O)N2)c(C(=O)O)c1` (stereo unspecified): “inactive”; for `COc1cc(OC)nc(NC(=O)NS(=O)(=O)c2ncccc2OCC(F)(F)F)n1`: “inactive”.
As to `O=c1n(Cl)c(=O)n(Cl)c(=O)n1Cl`, the call was inactive.
Turning to `CS(=O)(=O)c1cc(C(F)(F)F)ccc1C(=O)c1cnoc1C1CC1`, the AC50 was 3970 nM (active).
In the case of `N#Cc1c[nH]cc1-c1cccc2c1OC(F)(F)O2`, the result was inactive.
Same read-out and setting: the same measure for `CCNP(=S)(OC)O/C(C)=C/C(=O)OC(C)C` (stereo unspecified): “inactive”.
Same read-out and setting: the same measure for `CCN(CC)c1nc(C)cc(OP(=S)(OC)OC)n1`: “inactive”; for `CCC(C)n1c(=O)[nH]c(C)c(Br)c1=O` (stereo unspecified): “inactive”; for `CC1(C)C(C(=O)OC(C#N)c2cccc(Oc3ccccc3)c2)C1(C)C` (stereo unspecified): “inactive”.
Take `CC1(C)CON(Cc2ccccc2Cl)C1=O`: the compound was classed as inactive.
The same measure, in the same setting: the same measure for `CCOc1cc(C(C)(C)C)ccc1C1COC(c2c(F)cccc2F)=N1` (stereo unspecified): “inactive”.
Regarding `CC1(C)C(C=C(Cl)Cl)C1C(=O)OC(C#N)c1cccc(Oc2ccccc2)c1` (stereo unspecified), the outcome was inactive.
`C=CCOC(=O)C(C)(C)OC(=O)c1cc(-n2c(=O)cc(C(F)(F)F)n(C)c2=O)ccc1Cl`: the outcome was inactive.
On the same count and under the same terms, the same measure for `Cn1c(-c2ccccc2)cc(-c2ccccc2)[n+]1C`: “inactive”.
As to `CCOC(=O)C(C)OC(=O)c1cc(Oc2ccc(C(F)(F)F)cc2Cl)ccc1[N+](=O)[O-]` (stereo unspecified), the AC50 is 24.1 nM (active).
